PubChem BioAssay (NCATS)
Inconclusive results are not listed. The source made the active and inactive calls. The call rests on the fitted dose curve; in most records, active means well fitted inhibition curve with a large enough effect; inconclusive means small, poorly fitted or top-dose-only effect; inactive means flat fitted curve, though single readings scatter.

system: HACAT; test: qHTS assay to identify novel small-molecules to repurpose for Merkel cell carcinoma treatment (AID 1296009); settings: MCC and control cell lines, CellTiter-Glo viability, 72 h; at 44.8 µM (top of the series) unless noted; further: nearly all actives have a fitted effect of over 60% in size
How it was run: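 Cells were incubated with compound for 72 hr at 37 degree celsius before CellTiter-Glo addition. Luminescence was normalized with no-cell wells as full cytotoxicity and DMSO as baseline.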

Structure (SMILES)	outcome
N#Cc1cccc(-c2nc(-c3cccnc3)no2)c1	inactive [at 17.4 µM]
O=C(O)Cn1nnc(-c2ccc(CN(CCCCOc3ccc(CN4CCCC4)cc3)CCc3ccccc3)cc2)n1	inactive
C/C(=C/CO)CC[C@H]1[C@]2(C)C[C@H](O)CC(C)(C)[C@H]2CC[C@]1(C)O	inactive
O=C(/C=C/c1ccc(O)cc1)OCC1OC(O)C(OC2OC(CO)C(O)C(O)C2O)C(O)C1O (stereo not given)	inactive [at 17.4 µM]
CC1(C)C(=O)CCC2(C)C1C(O)C=C1COC(=O)C12O (stereo not given)	inactive
C=C(CCO)C(=O)OCC1OCC(OC(=O)C(=C)CCO[C@@H]2O[C@H](CO)[C@@H](O)[C@H](O)[C@H]2O)C(O)C1O (stereo not given in full)	inactive [at 17.4 µM]
CC1=C2C[C@H]3OC(=O)[C@H](O)[C@@]4(O)[C@@H](C)[C@@H](O)[C@H](O)C([C@@]2(C)[C@H](O)[C@@H](O)C1)[C@@]34C (stereo not given in full)	inactive
COc1ccnc2[nH]cc(C(=O)C(=O)N3CCN(C(=O)c4ccccc4)CC3C)c12 (stereo not given)	inactive
OC[C@@]1(O)CO[C@@H](OC[C@H]2O[C@@H](OCc3ccccc3)[C@H](O)[C@@H](O)[C@@H]2O)[C@@H]1O	inactive [at 17.4 µM]
COc1ccc(/C=C/C(N)=O)cc1OC	inactive
CC(=O)OC(C)C(C)(O)C(=O)O[C@@H]1CC[C@]2(C)CC(=O)C(=C(C)C)C[C@H]2[C@]1(C)OC(C)=O (stereo not given in full)	inactive [at 17.4 µM]
N[C@@H](CC(=O)Nc1ccc(Oc2cc(F)c(F)cc2Br)cc1)C(=O)O	inactive
CC(=O)OC1C(CO)OC(O[C@H]2[C@H](OC(=O)[C@]34CCC(C)(C)C[C@H]3C3=CCC5[C@@]6(C)CC[C@H](O[C@@H]7O[C@H](C(=O)O)[C@@H](O)[C@H](O[C@@H]8OC[C@@H](O)[C@H](O)[C@H]8O)[C@H]7O[C@@H]7O[C@H](CO)[C@H](O)[C@H](O)[C@H]7O)[C@@](C)(C=O)C6CC[C@@]5(C)[C@]3(C)C[C@H]4O)O[C@H](C)[C@H](OC3OC(C)C(OC4OCC(O)C(O)C4O)C(O)C3O)[C@@H]2O)C(O)C1O (stereo not given in full)	inactive [at 9.27 µM]
O=C(Nc1ccccc1)Nc1ccc(-c2ccc(C(=O)C3CCCC3C(=O)O)cc2)cc1 (stereo not given)	inactive
Cn1c2ccc(NC(=O)c3ccccc3)cc2c(=O)n2nc(C(=O)O)cc12	inactive [at 17.4 µM]
C[C@@H]1CCC2C(C)(C)[C@H](O)[C@H](O)C[C@]2(C)[C@@]12Cc1c(O)cc3c(c1O2)CN(CCCC(=O)O)C3=O (stereo not given in full)	inactive [at 17.4 µM]
CC(C)=CCC[C@@](C)(O)[C@H]1CC[C@]2(C)[C@@H]1[C@H](O)CC1[C@@]3(C)CC[C@H](O[C@@H]4O[C@H](CO)[C@@H](O)[C@H](O)[C@H]4O[C@@H]4O[C@H](CO)[C@@H](O)[C@H](O)[C@H]4O)C(C)(C)[C@@H]3CC[C@]12C (stereo not given in full)	inactive [at 17.4 µM]
CC1(C)CC[C@]2(C(=O)O[C@@H]3O[C@H](CO)[C@@H](O)[C@H](O)[C@H]3O)CC[C@]3(C)C(=CCC4[C@@]5(C)CC[C@H](O[C@H]6O[C@H](CO)[C@@H](O)[C@H](O[C@@H]7O[C@H](CO)[C@@H](O)[C@H](O)[C@H]7O)[C@H]6O)C(C)(C)C5CC[C@]43C)[C@@H]2C1 (stereo not given in full)	inactive [at 9.27 µM]
COC(=O)[C@H](Cc1cccc(C(=N)N)c1)[C@@H](C)NC(=O)c1ccc(-c2cc[n+]([O-])cc2)cc1	inactive
C[C@@H]1CC[C@]2(C(=O)O[C@@H]3O[C@H](CO[C@@H]4O[C@H](CO)[C@@H](O)[C@H](O)[C@H]4O)[C@@H](O)[C@H](O)[C@H]3O)CC[C@]3(C)C(=CCC4[C@@]5(C)CC[C@H](O)[C@](C)(C(=O)O)C5CC[C@]43C)[C@@H]2[C@]1(C)O (stereo not given in full)	inactive [at 9.27 µM]
O=C(OC[C@H]1O[C@H](O[C@]2(CO)O[C@H](CO)[C@@H](O)[C@@H]2O)[C@H](O)[C@@H](O)[C@@H]1O)c1ccc(O)cc1	inactive [at 17.4 µM]
CC12CC34CC(O)C5C(CO)(CO)CC(=O)CC5(C)C3CC1C2C4 (stereo not given)	inactive
CC(C)[C@](O)(c1ccc2cc(OC(F)F)c(OC(F)F)cc2c1)c1cn[nH]n1	inactive
O=C(CCCCC1CCCCC1)N1CCC(c2cnc[nH]2)CC1	inactive
CNC(C)C(=O)NC(C(=O)N1CCCC1C(=O)Nc1cccc2ncccc12)C(C)C (stereo not given)	inactive
